Pf growth 48h – inhibits P. falciparum growth in the first generation, 48 h; P. falciparum luciferase growth in erythrocytes, 48 h; Potency, µM (doses to about 28.7 µM), most hits filed as inhibitors; hit rate 5.9% among 310,000
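First compound was added to culture medium, then infected red cells at 0.1% parasitemia and 2% hematocrit (final). After incubation at 37 C under 5% CO2, luciferase detection reagent was dispensed and light output recorded.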
LmPK inh – inhibitors of Leishmania mexicana pyruvate kinase; Q27686; purified LmPK, Kinase-Glo ATP luminescence, 1 h; Potency, µM (series often up to 57.5 µM), most hits filed as inhibitors; AID 1721; hit rate 0.37% among 290,000
Target sequence (Q27686 whole entry, looked up): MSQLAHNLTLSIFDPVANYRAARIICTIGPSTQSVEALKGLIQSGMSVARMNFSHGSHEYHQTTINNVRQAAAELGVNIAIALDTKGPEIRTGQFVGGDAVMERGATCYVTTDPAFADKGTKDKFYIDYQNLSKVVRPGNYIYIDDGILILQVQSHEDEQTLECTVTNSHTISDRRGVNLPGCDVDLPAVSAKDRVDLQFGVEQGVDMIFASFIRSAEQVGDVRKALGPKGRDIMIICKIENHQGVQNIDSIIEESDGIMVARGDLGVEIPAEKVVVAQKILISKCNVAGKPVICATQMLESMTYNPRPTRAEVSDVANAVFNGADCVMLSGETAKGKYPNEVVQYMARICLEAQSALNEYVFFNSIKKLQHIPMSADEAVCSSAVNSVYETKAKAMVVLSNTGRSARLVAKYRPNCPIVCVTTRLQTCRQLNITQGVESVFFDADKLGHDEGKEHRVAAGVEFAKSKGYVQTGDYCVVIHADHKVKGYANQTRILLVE
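Pyruvate kinase activity monitored as ATP production (luciferase luminescence). Conditions: 0.1 nM enzyme, 0.5 mM PEP, 0.1 mM ADP, 1 h, RT; normalized against uninhibited and no-enzyme wells.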
Shiga toxin inh – blocks Shiga toxin action in Vero cells; Vero cells, Shiga toxin protein synthesis inhibition reporter; inhibition, % at 38.7 µM; hit rate 9.2% among 290,000; AID 2315; in the data active = inhibition mostly above about 28%, no sharp cut-off; inactive = mostly below about 43%
CHX counter – affects cycloheximide protein synthesis inhibition readout, counter-screen; cell reporter, cycloheximide protein synthesis inhibition counterscreen; max response, %; hit rate 12% among 300,000; in the data active = max response mostly above about 13%, no sharp cut-off; inactive = mostly below about 14%; also: read at 38.3 µM for the half of the compounds with a filed dose
Pf growth 96h – P. falciparum growth inhibition at 96 hour, primary screen for plastid delayed-death inhibitors. P. falciparum luciferase reporter growth, 96 h. hit rate 6.9% among 320,000. Potency, µM (titrated, usually from 28.7 µM), actives largely listed as inhibitors
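Two parasite generations (96 h, 37 C, 5% CO2) of compound exposure in infected erythrocytes (0.05% parasitemia, 2% hematocrit). Luciferase-reporter P. falciparum; decreased luminescence indicates inhibited growth, aimed at apicoplast-acting delayed death.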
Hits are given with their value; - = inactive; ? = inconclusive; . = no result shown; ! = not confirmed by another sample. Shown are actives, neighbours in structure and some others; about 22% of the full set was active somewhere. Unless noted, calls follow the shape of the dose curve; as a rule, active = well fitted inhibition curve with a large enough effect; inconclusive = small, poorly fitted or top-dose-only effect, or another doubt; inactive = no such curve, though single readings can be large or run the other way.

SMILES	Pf growth 48h	LmPK inh	Shiga toxin inh	CHX counter	Pf growth 96h
Nc1ccccc1SC1CC(=O)N(c2ccccc2Cl)C1=O (stereo not given)	-	-	-	-	-
CCOC(=O)C1=C(c2ccccc2)NC(SCC)=C(C#N)C1c1cccnc1 (stereo not given)	?	-	-	-	8.3µM
O=C(NCc1ccccc1CN1CCCC1)c1cc2cc(Cl)ccc2o1	13µM	.	.	.	?
O=C(COC(=O)c1ccccc1N1C(=O)C2C3CCC(C3)C2C1=O)c1ccccc1 (stereo not given)	-	-	-	-	2.3µM
O=c1[nH]nc(Cc2ccc3ccccc3n2)c2ccccc12	-	-	36	28	-
CC(OC(=O)C1CCCCC1)C(=O)Nc1ccc(S(N)(=O)=O)cc1 (stereo not given)	-	.	.	.	-
CCCn1cc(CN2CCC(n3nccc3NC(=O)c3ccc4c(c3)OCO4)CC2)c(C)n1	-	-	-	-	9.3µM
N#Cc1c(-c2ccc(Cl)cc2)ccn2nc(C3CCCCC3)nc12	-	-	-	42.3	.
COc1ccc(/C=N\Nc2ncc(F)c(N3CCOCC3)n2)cc1OC	?	-	73	39	?
Cc1ccc(O)c(NC(=O)C2CC(c3c(F)cccc3Cl)=NO2)c1 (stereo not given)	?	-	-	-	.
COc1cccc(OC)c1C(=O)Nc1cccc(NC(=O)c2cccs2)c1	-	-	-	-	?
Cc1ccc(-n2c(SCC(=O)O)nc3sc4c(c3c2=O)CCCC4)cc1	-	-	-	-	2.94µM
Cc1cc(C)nc(Nc2ccc(C(=O)O)cc2)n1	.	-	-	-	-
O=C(NS(=O)(=O)c1ccc(Cl)cc1)c1ccccc1	-	-	-	-	-
COc1ccc(NC(=O)CN(C)C(=O)CN2C(=O)c3ccc([N+](=O)[O-])cc3C2=O)cc1	-	-	-	-	-
O=C(NC(=S)N1CCCCC1CO)c1cc(Br)ccc1Cl (stereo not given)	-	.	.	.	-
Cc1ccc(-c2nn(-c3ccccc3)cc2CSC(=N)N)cc1	?	-	-	-	1.7µM
COc1ccc(NC(=O)c2ccc(-c3ccc(OC)cc3)s2)cc1	-	-	72	-	?
C#CCOCCOCCOCCNc1nc(N2CCN(C(=O)CCCCCCCCCCNC(=O)[C@H](CCCCN)n3cc(C)nn3)CC2)nc(N2CCN(C(=O)CCCCCCCCCCNC(=O)[C@@H]([C@H](C)CC)n3cc(CCCCCN)nn3)CC2)n1	3.3µM	.	.	.	4.1µM
COc1ccc(-c2nonc2NC(=O)c2ccco2)cc1OC	?	-	-	-	?
CCc1ccccc1NC(=S)N1N=CCC1c1ccccc1 (stereo not given)	?	-	-	17	-
CC1(c2ccccc2)NC(=O)N(CC(=O)Nc2ccccc2N2CCCCC2)C1=O (stereo not given)	-	.	.	.	?
COC(=O)CSc1nc2ncccc2[nH]1	-	-	-	-	.
O=C(Cn1ccnc1[N+](=O)[O-])NCCO	-	.	.	.	-
N=c1c(C(=O)NCC2CCCO2)cc2c(=O)n3ccccc3nc2n1C1CCCC1 (stereo not given)	-	-	-	-	-
SMILES	Pf growth 48h	LmPK inh	Shiga toxin inh	CHX counter	Pf growth 96h
CSc1nsc(/C=C/Nc2ccc(C)cc2)c1C#N	-	-	-	-	?
CC[C@@H](C)C(N)C(=O)O (stereo not given in full)	-	.	-	-	-
Cc1nc2cc(-c3ccc(Cl)cc3)nn2c(NCCN(C)C)c1C	?	-	80	60	10µM
CC(=O)C1C(c2cccc(F)c2)c2c(n[nH]c2C)CC1(C)O (stereo not given)	-	-	-	-	-
Cc1c(C(=O)N(C)CCCCN2CCOCC2)oc2c(F)cccc12	-	-	.	15	?
COc1ccc(/C=N/N=C(\N)c2nonc2N)cc1OC	-	-	108	31	?
Cc1cc(C)nc(Nc2ccc(O)cc2)n1	.	-	-	24.1	-
CC1CC(=O)N(CC(=O)NC2CCCCC2)c2ccccc2S1 (stereo not given)	-	-	-	-	?
O=C(C1CCCO1)N1CCN(S(=O)(=O)c2ccc(Cl)cc2)CC1 (stereo not given)	-	-	-	-	-
COc1ccc(C(=O)NCc2cccnc2)cc1OC	-	-	-	-	-
COc1ccc(C2(CNC(=O)c3ccc(C)cc3)CCOCC2)cc1	-	-	-	-	-
CCOC(=O)c1cc(NC(=O)Nc2cc(C)ccn2)c(C)nc1C	-	-	39	-	-
COC(=O)c1cccc(C23CC4(C2)[C@H](CN(Cc2ccc(C(F)(F)F)cc2)[C@@H]4c2ccccc2)C3c2ccccc2)c1 (stereo not given in full)	?	-	-	-	?
CCCc1ccc(C(C)NC(=O)c2cnccn2)cc1 (stereo not given)	?	-	-	-	-
Cc1ccc(NC(=O)CCNC(=O)c2ccc(Cl)cc2)nc1	-	-	74	41	-
Cc1ccc(NC(=O)C2OCCc3ccccc32)cc1Cl (stereo not given)	-	-	58	18	8.3µM
CCCNc1nc2nc3ccccn3c(=O)c2cc1C(=O)NCCN1CCOCC1	14.7µM	-	-	-	-
O=C(O)CCC(=O)NC1CCCCC1	.	-	-	-	-
CCC(C)Sc1ccc([C@@H]2[C@H]3C(=O)N(CC)C(=O)[C@H]3[C@]3(C(=O)OC)CCCN23)cc1OC (stereo not given in full)	11.7µM	.	.	.	10.4µM
COC(=O)Cc1[nH]n(-c2nc3ccccc3s2)c(=O)c1C(C)=Nc1ccc(C)cc1	-	-	92.8	35.3	-
CCC(=O)C1CCCN(C(=O)CCc2nnc(-c3ccc(C(C)=O)s3)o2)C1 (stereo not given)	-	-	98	40	-
Cc1ccc(C)c(NC(=S)NC(NC(=O)Cc2ccccc2)C(Cl)(Cl)Cl)c1 (stereo not given)	?	-	-	-	.
CCN1C(=O)/C(=C2\Sc3ccccc3N2CC)OC1=S	-	-	-	-	-
COc1ccc(C(C(=O)NC2CCCC2)N(C(=O)c2ccoc2C)c2ccc(C)cc2)cc1 (stereo not given)	10µM	-	-	-	?
O=Cc1ccc(OCCOc2ccc([N+](=O)[O-])cc2)cc1	-	-	-	-	-
CS(=O)(=O)N1N=C(c2ccc(Br)cc2)CC1c1cccs1 (stereo not given)	.	-	48.2	32.4	-
Cc1ccnc(NC(=O)Nc2cccc(F)c2)n1	-	-	79.2	28.4	-
Cc1ccc(NCC(=O)c2ccccc2)cc1Cl	?	-	102	24	?
COc1ccc2cc3c(N)nn(C(=O)c4ccc(F)cc4)c3nc2c1	?	-	-	-	?
C=CCNC(=O)COCc1cc(-c2ccc3c(c2)OCO3)on1	-	-	39	27	-
